Laboratory results reported in PubChem BioAssay AID687001 (Broad Institute, 2013).
Results with a measured potency or affinity are listed apart. Calls of active or inactive are those of the source.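 How the source made its calls: active means signal-lowering compounds whose fitted half-maximal concentration is at or below twice the top tested dose in every run; inconclusive means runs disagree, flat 30 to 70% inhibition, or poor curve fit; inactive means the rest.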

molecular target: Protein S100-A4 (Homo sapiens) (UniProt P26447); test: human S100A4 peptide interaction inhibition curves – biochemical, fluorescence polarization, cherry-picked hits, dose response (AID 687001); conditions: FP, S100A4/TAMRA-myosin IIA peptide binding; series mostly up to 11 µM; activity change, negative = inhibition: at the top concentration;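 further: 0% = DMSO neutral control wells and -100% = TFP positive control wells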
Sequence (P26447 whole entry, looked up): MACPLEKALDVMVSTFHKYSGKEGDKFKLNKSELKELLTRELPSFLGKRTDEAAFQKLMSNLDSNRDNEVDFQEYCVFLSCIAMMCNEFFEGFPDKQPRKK

Activity change, negative = inhibition, inactive:
O=[N+]([O-])c1ccccc1CN1CCN(S(=O)(=O)Cc2ccccc2)CC1 2.44%
CC1(C(=O)Nc2ccc3c(c2)OCO3)CCN1C(=O)Cc1cccc2ccccc12 (stereo not given) -2.86%
CN(C)C(CNC(=O)CCc1nc2cc(Cl)ccc2n(Cc2ccccc2)c1=O)c1ccccc1 (stereo not given) 34.5%
CC1(C)Cc2cccc(OCC(=O)N3CCN(c4cccc(C(F)(F)F)c4)CC3)c2O1 -1.22%
COCC#Cc1cnc2c(c1)C(=O)N([C@H](C)CO)C[C@H](C)[C@H](CN(C)C(=O)C1CCC1)O2 10%
Cc1cccc(S(=O)(=O)N2C[C@@H]3[C@H](c4ccccc42)[C@H](CO)N3CC2CCOCC2)c1 -4.19%
CCNC(=O)[C@@H]1[C@@H](CO)[C@@H]2Cn3c(ccc(-c4ccccc4)c3=O)[C@@H]2N1CC -3.86%
COc1ccccc1NC(=O)N1CCCCN2[C@H](C1)[C@@H](c1ccc(C#CC3CC3)cc1)[C@@H]2CO 40.1%
CCOc1ccc(OCCNC(=O)c2cc(C3CC3)nc3c2cnn3C(C)C)cc1 0.95%
COc1ccc(C2=NN(CCC(=O)NC3CCC(C)CC3)C(=O)CC2)cc1 (stereo not given) -1.31%
O=C(CSc1nc2cc(Cl)ccc2s1)c1ccco1 5.96%
C/C=C/c1ccc(C2[C@H]3CNC[C@@H]2N3S(=O)(=O)c2ccccc2C)cc1 (stereo not given in full) 29.6%
CCCNC(=O)N1CC[C@@H]2[C@@H](CO)N(C)c3ccc(-c4ccc(F)cc4)cc3[C@@H]21 -1.37%
Cc1cccc(-n2nc3c(c2NC(=O)c2cc4ccccc4o2)CS(=O)(=O)C3)c1 -2.96%
CCC(Sc1nc2ccncc2[nH]1)C(=O)Nc1ccc(C)c(Cl)c1 (stereo not given) -0.285%
